The supplement of paper PMC6555819

Legend:
Assay in all cases: PBM binding z-score (relative to random genomic background probes); higher = stronger binding; sequences stand for … in GC…GCGATTGACAGCGTAGAATGAAGG
[1] = tested on: PPARg:RXRa DBDmut IVT, anti-RXR (DBD mutation: RXRa K156A/R161A, NR concentration 270 nM, RXRa partner concentration 90 nM)
Summary of the method: (§1)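 Antibodies against each partner of ligand-free nuclear receptor dimers (one per run) detected binding on custom Agilent 4×180K protein-binding microarrays after 1 h incubation. The double-stranded probes had 34-nt variable regions carrying direct-repeat seeds, single-nucleotide variants, half-site ablations and random human genomic background sequences. Binding z-scores, from regression-normalized fluorescence, use the random background probes as reference.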

[2] = tested on: PPARg:RXRa IVT, anti-PPARg (NR concentration 270 nM, RXRa partner concentration 90 nM)
Summary of the method: as §1

[3] = tested on: PPARg DBDmut:RXRa IVT, anti-PPARg (DBD mutation: PPARg1 K132A/R137A, NR concentration 270 nM, RXRa partner concentration 90 nM)
Summary of the method: as §1

[4] = tested on: PPARg DBDmut IVT, anti-PPARg (DBD mutation: PPARg1 K132A/R137A, NR concentration 270 nM)
Summary of the method: as §1

[5] = tested on: PPARg homodimer (NR concentration 180 nM)
Summary of the method: as §1

[6] = tested on: PXR:RXRa (NR concentration 270 nM, RXRa partner concentration 90 nM)
Summary of the method: as §1

[7] = tested on: PXR homodimer (NR concentration 270 nM)
Summary of the method: as §1

[8] = tested on: RARa:RXR (NR concentration 270 nM, RXRa partner concentration 90 nM)
Summary of the method: as §1

[9] = tested on: RARa homodimer (NR concentration 270 nM)
Summary of the method: as §1

[10] = tested on: RARb:RXRa (NR concentration 270 nM, RXRa partner concentration 90 nM)
Summary of the method: as §1

[11] = tested on: RARb homodimer (NR concentration 270 nM)
Summary of the method: as §1

[12] = tested on: RARg:RXRa (NR concentration 270 nM, RXRa partner concentration 90 nM)
Summary of the method: as §1

[13] = tested on: RARg homodimer (NR concentration 270 nM)
Summary of the method: as §1

[14] = tested on: RXRa DBDmut IVT, anti-RXR (DBD mutation: RXRa K156A/R161A, NR concentration 90 nM)
Summary of the method: as §1

[15] = tested on: RXRa homodimer (NR concentration 180 nM)
Summary of the method: as §1

[16] = tested on: THRa:RXRa (NR concentration 90 nM, RXRa partner concentration 90 nM)
Summary of the method: as §1

[17] = tested on: THRa homodimer (NR concentration 90 nM)
Summary of the method: as §1

[18] = tested on: VDR homodimer (NR concentration 270 nM)
Summary of the method: as §1

Sequence | PBM binding z-score [1] | PBM binding z-score [2] | PBM binding z-score [3] | PBM binding z-score [4] | PBM binding z-score [5] | PBM binding z-score [6] | PBM binding z-score [7] | PBM binding z-score [8] | PBM binding z-score [9] | PBM binding z-score [10] | PBM binding z-score [11] | PBM binding z-score [12] | PBM binding z-score [13] | PBM binding z-score [14] | PBM binding z-score [15] | PBM binding z-score [16] | PBM binding z-score [17] | PBM binding z-score [18]
TCTAGTTGGTCACAGGTCACACACTCGAAATGCG | 3.01 | 4.53 | 1.58 | 1.96 | 2.52 | 3.06 | 0.924 | 3.51 | 1.49 | 3.33 | 3.55 | 3.75 | 3.33 | 1.62 | 3.83 | 2.96 | 1.97 | 1.7
GATACAGGGTCAGCTAGAGGCCAGCGTATGGAAA | 1.62 | 2.35 | -0.653 | -0.347 | 2.22 | 2.97 | -0.477 | 4.55 | -0.0319 | 4.21 | 3.69 | 6.91 | 5.12 | 0.996 | 4.79 | 3.11 | 0.434 | 0.825
TCATATAGGTAATACAGGTGAGAGTCGGCATCTA | 3.93 | 3.29 | 1.38 | 1.56 | 0.749 | 0.46 | 0.623 | 0.533 | 1.42 | 0.457 | 0.373 | 0.339 | 0.708 | 1.4 | 0.681 | 0.631 | 0.164 | 0.172
TCATATAGGTATTACAGGTGAAAGTCGGCATCTA | 3.05 | 1.69 | 0.864 | 0.68 | 1.37 | 0.945 | 0.656 | 1.39 | 1.42 | 0.578 | 0.804 | 0.652 | 0.438 | 1.81 | 1.35 | 0.854 | 0.684 | 0.524
GCAGACAGGTGAAACGCATGTAACTCAGGGTGGC | 0.516 | 0.404 | -1.74 | -0.927 | -0.716 | -0.307 | -0.659 | -0.0582 | -0.606 | 0.532 | -0.102 | 0.258 | 0.151 | -0.443 | 0.749 | 0.0674 | -0.704 | -0.736
TAGCCTAGGTCATGGGACAGTATACCACGCGAAC | 1.93 | 3.38 | 0.841 | 0.664 | 2.06 | 1.99 | -0.252 | 2.89 | 0.415 | 3.88 | 3.25 | 4.44 | 4.59 | 0.981 | 3.62 | 3.35 | 1.62 | 0.784
CGTCCAAGCTCAGAGAGGTCAGTGAATGCCGAGT | 0.269 | 0.153 | -0.648 | -1.03 | 2.06 | 2.96 | 0.893 | 2.85 | 0.843 | 2.82 | 3.56 | 2.72 | 2.99 | 0.551 | 2.36 | 2.19 | 0.794 | 2.2
